Here are results for eight sequences from PMC7862700, “An all-to-all approach to the identification of sequence-specific readers for epigenetic DNA modifications on cytosine”.

Holding throughout (assay): DAPPL (digital affinity profiling via proximity ligation, sequencing); 10 mM Tris-HCl pH 7.5, 50 mM NaCl, 1 mM DTT, 4% glycerol, room temperature, 30 min; GST-TFs on glutathione beads, 16-mer random dsDNA library, 0.1% formaldehyde crosslink after washing; high values mean tight binding
Holding throughout (details): protein: recombinant; tags: N-terminal GST; dsDNA, one strand shown

One assay has as its target T1, ERF (Homo sapiens, UniProt P50548 1-548).
T1 sequence: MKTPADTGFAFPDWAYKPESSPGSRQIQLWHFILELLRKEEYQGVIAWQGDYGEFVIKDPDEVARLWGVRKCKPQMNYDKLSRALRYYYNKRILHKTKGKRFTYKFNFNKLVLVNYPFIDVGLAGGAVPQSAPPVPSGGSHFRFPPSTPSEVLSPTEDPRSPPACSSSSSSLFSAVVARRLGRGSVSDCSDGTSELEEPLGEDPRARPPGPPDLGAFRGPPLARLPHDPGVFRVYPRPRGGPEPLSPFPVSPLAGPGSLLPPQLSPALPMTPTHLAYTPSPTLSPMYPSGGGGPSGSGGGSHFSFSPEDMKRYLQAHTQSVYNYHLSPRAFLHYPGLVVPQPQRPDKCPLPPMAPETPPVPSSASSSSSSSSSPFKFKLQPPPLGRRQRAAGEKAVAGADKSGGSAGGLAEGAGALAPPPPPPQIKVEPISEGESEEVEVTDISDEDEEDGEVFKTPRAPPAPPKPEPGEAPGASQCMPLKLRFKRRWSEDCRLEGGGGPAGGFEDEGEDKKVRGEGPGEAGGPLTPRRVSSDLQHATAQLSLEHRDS
In outline:
(§1)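 Human transcription factors fused to GST were expressed in yeast, captured on glutathione beads, given DNA barcodes and pooled with a GST-only negative control. Pools were incubated with 200 nmole of a 16-mer random double-stranded DNA library in Tris/NaCl/DTT/glycerol buffer at room temperature for 30 min. They were then washed, crosslinked with 0.1% formaldehyde, proximity-ligated (BsaI/T4 ligase, 1 h, 37 °C), PCR-amplified and sequenced on an Illumina NextSeq500. Binding signal is each 6-mer's read frequency for a factor divided by its frequency for the GST control.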

The next assay has as its target T2, ETV3L (Homo sapiens, UniProt Q6ZN32 1-361).
T2 sequence: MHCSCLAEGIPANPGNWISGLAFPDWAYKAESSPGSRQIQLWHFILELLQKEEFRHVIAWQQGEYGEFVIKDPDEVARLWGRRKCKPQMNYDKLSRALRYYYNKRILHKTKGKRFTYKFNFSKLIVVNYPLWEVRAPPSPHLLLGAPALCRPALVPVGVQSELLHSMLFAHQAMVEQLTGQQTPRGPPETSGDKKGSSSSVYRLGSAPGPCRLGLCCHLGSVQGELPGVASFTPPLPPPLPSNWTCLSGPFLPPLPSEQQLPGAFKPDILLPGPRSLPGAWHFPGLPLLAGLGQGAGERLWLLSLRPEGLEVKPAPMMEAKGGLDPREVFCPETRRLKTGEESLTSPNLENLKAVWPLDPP
The method, boiled down: as §1

For another assay, the target named is T3, ETS2 (Homo sapiens, UniProt P15036 1-469).
T3 sequence: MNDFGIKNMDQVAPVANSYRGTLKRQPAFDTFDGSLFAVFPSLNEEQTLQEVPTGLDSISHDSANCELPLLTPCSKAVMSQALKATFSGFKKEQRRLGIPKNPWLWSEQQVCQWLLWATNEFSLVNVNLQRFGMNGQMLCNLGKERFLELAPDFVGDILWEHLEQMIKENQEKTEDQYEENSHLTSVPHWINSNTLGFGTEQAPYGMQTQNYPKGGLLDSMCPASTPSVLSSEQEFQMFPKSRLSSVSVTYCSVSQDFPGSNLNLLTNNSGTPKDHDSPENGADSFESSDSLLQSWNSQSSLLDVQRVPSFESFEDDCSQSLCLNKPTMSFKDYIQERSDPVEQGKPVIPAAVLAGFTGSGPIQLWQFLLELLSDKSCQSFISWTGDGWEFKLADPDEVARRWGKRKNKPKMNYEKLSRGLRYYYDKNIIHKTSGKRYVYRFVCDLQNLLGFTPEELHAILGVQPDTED
In outline:
as §1

Another assay deals with T4, SPDEF (Homo sapiens, UniProt O95238 1-335).
T4 sequence: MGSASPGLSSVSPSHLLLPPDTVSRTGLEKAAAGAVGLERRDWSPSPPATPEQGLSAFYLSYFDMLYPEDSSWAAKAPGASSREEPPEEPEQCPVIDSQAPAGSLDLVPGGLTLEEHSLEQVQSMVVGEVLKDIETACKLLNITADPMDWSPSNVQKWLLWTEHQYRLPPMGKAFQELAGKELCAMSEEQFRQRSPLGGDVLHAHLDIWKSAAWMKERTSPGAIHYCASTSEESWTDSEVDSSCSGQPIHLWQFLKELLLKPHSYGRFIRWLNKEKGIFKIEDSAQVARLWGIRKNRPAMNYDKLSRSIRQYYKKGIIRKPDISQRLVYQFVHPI
In outline: as §1

A further assay addresses T5, ETV7 (Homo sapiens, UniProt Q9Y603 1-341).
T5 sequence: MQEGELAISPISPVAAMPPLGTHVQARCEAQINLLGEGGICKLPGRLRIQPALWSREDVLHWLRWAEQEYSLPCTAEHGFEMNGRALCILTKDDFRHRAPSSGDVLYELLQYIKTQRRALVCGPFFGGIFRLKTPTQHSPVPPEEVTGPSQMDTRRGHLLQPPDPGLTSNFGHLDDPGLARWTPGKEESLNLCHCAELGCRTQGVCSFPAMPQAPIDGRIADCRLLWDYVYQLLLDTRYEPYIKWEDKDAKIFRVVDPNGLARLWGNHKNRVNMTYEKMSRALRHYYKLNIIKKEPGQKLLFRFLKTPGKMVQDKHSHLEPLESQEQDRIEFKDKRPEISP
The method, boiled down:
as §1

The next assay deals with T6, ELF5 (Homo sapiens, UniProt Q9UKW6-2 1-255).
T6 sequence: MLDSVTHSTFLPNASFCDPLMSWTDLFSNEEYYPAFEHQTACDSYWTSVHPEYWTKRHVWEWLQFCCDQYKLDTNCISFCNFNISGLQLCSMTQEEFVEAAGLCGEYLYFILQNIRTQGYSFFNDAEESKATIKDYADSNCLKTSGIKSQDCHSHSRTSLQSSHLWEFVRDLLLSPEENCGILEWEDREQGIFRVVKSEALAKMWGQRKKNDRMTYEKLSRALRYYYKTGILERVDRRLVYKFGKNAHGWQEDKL
In outline:
as §1

A further assay deals with T7, ETV3 (Homo sapiens, UniProt P41162-2 1-143).
T7 sequence: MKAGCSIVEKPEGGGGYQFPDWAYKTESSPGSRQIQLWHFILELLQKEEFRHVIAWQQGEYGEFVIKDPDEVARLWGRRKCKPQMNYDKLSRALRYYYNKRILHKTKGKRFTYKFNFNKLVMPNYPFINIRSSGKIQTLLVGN
In outline:
as §1

For a further assay, the target named is ETV6 (Homo sapiens, UniProt P41212 1-452). The method, boiled down: as §1
ETV6, sequence (P41212 whole entry): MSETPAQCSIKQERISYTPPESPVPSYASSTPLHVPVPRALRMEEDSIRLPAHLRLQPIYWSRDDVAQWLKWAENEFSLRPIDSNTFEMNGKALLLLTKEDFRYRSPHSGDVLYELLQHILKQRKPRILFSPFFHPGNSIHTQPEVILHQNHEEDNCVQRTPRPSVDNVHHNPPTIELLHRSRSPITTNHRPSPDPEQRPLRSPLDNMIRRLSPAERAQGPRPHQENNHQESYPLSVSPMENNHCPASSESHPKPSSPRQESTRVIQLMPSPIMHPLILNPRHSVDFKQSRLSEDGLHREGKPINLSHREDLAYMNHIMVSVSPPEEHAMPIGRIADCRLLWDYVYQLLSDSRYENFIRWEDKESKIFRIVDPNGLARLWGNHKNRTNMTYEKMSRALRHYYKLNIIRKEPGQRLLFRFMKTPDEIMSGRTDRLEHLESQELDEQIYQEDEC

CGGATG: the binding signal is 1.39 fold enrichment (6-mer frequency, TF over GST control) with ERF; 1.62 fold enrichment (6-mer frequency, TF over GST control) with ETV3L; 1.83 fold enrichment (6-mer frequency, TF over GST control) in the assay with ETS2; 3.14 fold enrichment (6-mer frequency, TF over GST control) with SPDEF; 1.41 fold enrichment (6-mer frequency, TF over GST control) in the assay with ETV7; 1.75 fold enrichment (6-mer frequency, TF over GST control) in the assay with ELF5. Also, the binding signal with ETV3 is 1.75 fold enrichment (6-mer frequency, TF over GST control); with ETV6 it was 1.5 fold enrichment (6-mer frequency, TF over GST control).
Consider CACAAA, for which the binding signal was 1.18 fold enrichment (6-mer frequency, TF over GST control) in the assay with ERF; 1.16 fold enrichment (6-mer frequency, TF over GST control) with ETV3L; 1.16 fold enrichment (6-mer frequency, TF over GST control) with ETS2; 1.12 fold enrichment (6-mer frequency, TF over GST control) in the assay with SPDEF; 1.01 fold enrichment (6-mer frequency, TF over GST control) in the assay with ETV7; 1.1 fold enrichment (6-mer frequency, TF over GST control) with ELF5. Further, the binding signal with ETV3 is 1.09 fold enrichment (6-mer frequency, TF over GST control); with ETV6, 1.08 fold enrichment (6-mer frequency, TF over GST control).
With GAAGAA, the binding signal is 1.02 fold enrichment (6-mer frequency, TF over GST control) with ERF; 1.18 fold enrichment (6-mer frequency, TF over GST control) with ETV3L; 1.16 fold enrichment (6-mer frequency, TF over GST control) in the assay with ETS2; 1.09 fold enrichment (6-mer frequency, TF over GST control) in the assay with SPDEF; 1.16 fold enrichment (6-mer frequency, TF over GST control) with ETV7; 1.27 fold enrichment (6-mer frequency, TF over GST control) with ELF5. Besides, the binding signal is 1.12 fold enrichment (6-mer frequency, TF over GST control) with ETV3 and 1.18 fold enrichment (6-mer frequency, TF over GST control) with ETV6.
For TCTATA, the binding signal with ERF is 1.15 fold enrichment (6-mer frequency, TF over GST control); with ETV3L, 1.09 fold enrichment (6-mer frequency, TF over GST control); with ETS2 it was 1.2 fold enrichment (6-mer frequency, TF over GST control); with SPDEF, 1.15 fold enrichment (6-mer frequency, TF over GST control); in the assay with ETV7, 1.1 fold enrichment (6-mer frequency, TF over GST control); with ELF5, 1.08 fold enrichment (6-mer frequency, TF over GST control). Besides, the binding signal is 1.06 fold enrichment (6-mer frequency, TF over GST control) in the assay with ETV3 and 1.07 fold enrichment (6-mer frequency, TF over GST control) in the assay with ETV6.
For AACTAT, the binding signal is 1.17 fold enrichment (6-mer frequency, TF over GST control) in the assay with ERF; 1.28 fold enrichment (6-mer frequency, TF over GST control) in the assay with ETV3L; 1.45 fold enrichment (6-mer frequency, TF over GST control) with ETS2; 1.42 fold enrichment (6-mer frequency, TF over GST control) with SPDEF; 1.38 fold enrichment (6-mer frequency, TF over GST control) with ETV7; 1.45 fold enrichment (6-mer frequency, TF over GST control) with ELF5. The binding signal is 1.28 fold enrichment (6-mer frequency, TF over GST control) with ETV3 and 1.33 fold enrichment (6-mer frequency, TF over GST control) with ETV6.
Turning to CGACAC, the binding signal with ERF was 1.08 fold enrichment (6-mer frequency, TF over GST control); in the assay with ETV3L, 1.21 fold enrichment (6-mer frequency, TF over GST control); with ETS2 it was 1.19 fold enrichment (6-mer frequency, TF over GST control); with SPDEF, 1.15 fold enrichment (6-mer frequency, TF over GST control); in the assay with ETV7, 1.16 fold enrichment (6-mer frequency, TF over GST control); with ELF5 it was 1.19 fold enrichment (6-mer frequency, TF over GST control). For the same sequence, the binding signal was 1.2 fold enrichment (6-mer frequency, TF over GST control) in the assay with ETV3 and 1.28 fold enrichment (6-mer frequency, TF over GST control) in the assay with ETV6.
For CTTGTG, the binding signal with ERF is 1.59 fold enrichment (6-mer frequency, TF over GST control); with ETV3L, 1.4 fold enrichment (6-mer frequency, TF over GST control); with ETS2, 1.5 fold enrichment (6-mer frequency, TF over GST control); with SPDEF, 1.41 fold enrichment (6-mer frequency, TF over GST control); with ETV7, 1.41 fold enrichment (6-mer frequency, TF over GST control); with ELF5, 1.44 fold enrichment (6-mer frequency, TF over GST control). Besides, the binding signal with ETV3 is 1.51 fold enrichment (6-mer frequency, TF over GST control); with ETV6 it was 1.22 fold enrichment (6-mer frequency, TF over GST control).
Consider CGTCCT, for which the binding signal with ERF was 1.41 fold enrichment (6-mer frequency, TF over GST control); in the assay with ETV3L it was 1.31 fold enrichment (6-mer frequency, TF over GST control); with ETS2 it was 1.28 fold enrichment (6-mer frequency, TF over GST control); in the assay with SPDEF it was 1.56 fold enrichment (6-mer frequency, TF over GST control); with ETV7, 1.45 fold enrichment (6-mer frequency, TF over GST control); with ELF5 it was 1.56 fold enrichment (6-mer frequency, TF over GST control). Moreover, the binding signal was 1.53 fold enrichment (6-mer frequency, TF over GST control) with ETV3 and 1.47 fold enrichment (6-mer frequency, TF over GST control) in the assay with ETV6.
